Results on 27 compounds are retold here after PubChem BioAssay (Tox21).

Records with an inconclusive call do not appear. The source made the active and inactive calls. Unless noted, calls follow the shape of the dose curve; as a rule, active = well fitted curve in the direction sought with a large enough effect in the repeat runs; inconclusive = weak or mixed curves; inactive = no such curve, though single readings can be large; an effect the other way counts as inactive or inconclusive.

The target of test [1] is Peroxisome proliferator-activated receptor delta (Homo sapiens) (UniProt Q03181). In words: qHTS assay to identify small molecule agonists of the peroxisome proliferator-activated receptor delta (PPARd) signaling pathway (AID 743212; calls by dose curve;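 also: HEK293H cells with PPARd UAS beta-lactamase reporter GeneBLAzer system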). Summed up:
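Beta-lactamase reporter read by fluorescence (LiveBLAzer B/G FRET, 2 h, room temperature). Test agents, in DMSO, incubated at 37 C with PPARd-bla HEK293H cells.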
Background: In qHTS, concentration-response curves come from the screen itself.

The nature of test [2]: qHTS assay to identify small molecule antagonists of the farnesoid-X-receptor (FXR) signaling pathway - cell viability counter screen (AID 743221; active = well fitted cell-killing curve with a large enough effect in the repeat runs, not every such curve was filed as active; also: nearly all actives have a fitted effect of over 50% in size; also: potency is read from the fitted curve at half-maximal effect). The method in brief:
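Compound effects on cell number were measured as CellTiter-Glo luminescence in HEK 293T cells expressing FXR-UAS-bla, after 16 h at 37 C with 50 uM CDCA (final).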

For test [3], the target named is Vitamin D3 receptor (Homo sapiens) (UniProt P11473). As to the kind of experiment: qHTS assay to identify small molecule agonists of the vitamin D receptor (VDR) signaling pathway (AID 743222; calls by dose curve). Summed up: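 Following 4 h attachment at 37C, VDR-bla cells (2,000 per well) received DMSO-dissolved compounds or controls. After 16 h incubation, LiveBLAzer B/G FRET substrate was added and fluorescence read 2 h later at room temperature.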

Test [4] can be described thus: qHTS assay to identify small molecule agonists of the vitamin D receptor (VDR) signaling pathway - cell viability counter screen (AID 743224). Also: nearly all actives have a fitted effect of over 50% in size. Also: potency is read from the fitted curve at half-maximal effect. Summed up: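 In parallel with the bla FRET readout, cytotoxicity toward VDR-bla cells after 16 h compound exposure was assessed by CellTiter-Glo, with luminescence recorded after a 30 min room-temperature incubation.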
Test [5] in a line: qHTS assay to identify small molecule antagonists of the peroxisome proliferator-activated receptor delta (PPARd) signaling pathway - cell viability counter screen (AID 743213). Also: nearly all actives have a fitted effect of over 50% in size. Also: potency is read from the fitted curve at half-maximal effect. Summed up:
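CellTiter-Glo was added to PPARd-bla HEK293H wells following 17 h compound treatment in the presence of 300 nM L165041. Luminescence was recorded after 30 min at room temperature.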

The target in test [6] is Bile acid receptor (Homo sapiens) (UniProt Q96RI1). In words: qHTS assay to identify small molecule antagonists of the farnesoid-X-receptor (FXR) signaling pathway (AID 743217; active = well fitted inhibition curve with a large enough effect in the signal ratio in the repeat runs, not every such curve was filed as active; the % refers to the signal ratio; also: potency is read from the fitted curve at half-maximal effect). Summed up:
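FRET fluorescence after 2 h room-temperature LiveBLAzer loading gives the readout. Prior step: FXR-bla HEK 293T cells, seeded and incubated 5 h, received test compounds plus 50 uM final CDCA for 16 h at 37 °C.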

Test [7] shares this target. As to the kind of experiment: qHTS assay to identify small molecule agonists of the farnesoid-X-receptor (FXR) signaling pathway (AID 743220; active = well fitted activation curve with a large enough effect in the signal ratio in the repeat runs, not every such curve was filed as active; the % refers to the signal ratio). The method in brief:
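FXR-UAS-bla HEK 293T cells carrying a UAS-driven beta-lactamase reporter were plated for 5 h at 37C/5% CO2, then exposed to DMSO-dissolved Tox21 10K compounds for 16 h at 37C. A LiveBLAzer B/G FRET substrate was loaded for 2 h at room temperature before fluorescence reading.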

The target of test [8] is Peroxisome proliferator-activated receptor delta (Homo sapiens) (UniProt Q03181). In words: qHTS assay to identify small molecule antagonists of the peroxisome proliferator-activated receptor delta (PPARd) signaling pathway (AID 743215; active = well fitted inhibition curve with a large enough effect in the signal ratio in the repeat runs, not every such curve was filed as active; the % refers to the signal ratio;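 also: cells stimulated with agonist L165041 at 300 nM final during compound exposure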; also: potency is read from the fitted curve at half-maximal effect). The method in brief:
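Fluorescence from cleaved LiveBLAzer B/G FRET substrate (2 h, room temperature) reports PPARd-driven beta-lactamase in HEK293H UAS-bla cells. Cells had been treated 17 h at 37 C with compound plus 300 nM final L165041.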

Test [9] in a line: qHTS assay to identify small molecule agonists of the farnesoid-X-receptor (FXR) signaling pathway - cell viability counter screen (AID 743218). Also: nearly all actives have a fitted effect of over 45% in size. Also: potency is read from the fitted curve at half-maximal effect. Summed up: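 Readout: CellTiter-Glo luminescence, 30 min RT, multiplexed after the FXR-bla FRET reading. HEK 293T FXR-UAS-bla cells received compound 5 h post-plating and were incubated 16 h at 37 C.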
In test [10] the target is Vitamin D3 receptor (Homo sapiens) (UniProt P11473). As to the kind of experiment: qHTS assay to identify small molecule antagonists of the vitamin D receptor (VDR) signaling pathway (AID 743223; active = well fitted inhibition curve with a large enough effect in the signal ratio in the repeat runs, not every such curve was filed as active; the % refers to the signal ratio). The method in brief: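 Beta-lactamase activity in VDR-bla cells is measured by FRET substrate fluorescence (2 h, room temperature) after cells spend 16 h at 37C with test compound and 3 nM final 1alpha,25-dihydroxyvitamin D3.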

Sequence of Vitamin D3 receptor (Homo sapiens) (P11473 whole entry, looked up): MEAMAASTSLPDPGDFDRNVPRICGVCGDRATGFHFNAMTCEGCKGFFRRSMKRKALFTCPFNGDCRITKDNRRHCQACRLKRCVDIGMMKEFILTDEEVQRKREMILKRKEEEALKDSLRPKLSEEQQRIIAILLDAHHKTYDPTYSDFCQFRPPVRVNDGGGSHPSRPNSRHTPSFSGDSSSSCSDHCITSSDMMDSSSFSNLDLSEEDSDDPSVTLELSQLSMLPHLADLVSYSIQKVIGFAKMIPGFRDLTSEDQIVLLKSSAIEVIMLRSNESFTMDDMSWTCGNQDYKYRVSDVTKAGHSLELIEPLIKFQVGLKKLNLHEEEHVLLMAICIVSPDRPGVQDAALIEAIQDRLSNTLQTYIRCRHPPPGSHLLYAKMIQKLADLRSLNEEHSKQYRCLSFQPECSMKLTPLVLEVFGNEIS
Sequence of Bile acid receptor (Homo sapiens) (Q96RI1 whole entry, looked up): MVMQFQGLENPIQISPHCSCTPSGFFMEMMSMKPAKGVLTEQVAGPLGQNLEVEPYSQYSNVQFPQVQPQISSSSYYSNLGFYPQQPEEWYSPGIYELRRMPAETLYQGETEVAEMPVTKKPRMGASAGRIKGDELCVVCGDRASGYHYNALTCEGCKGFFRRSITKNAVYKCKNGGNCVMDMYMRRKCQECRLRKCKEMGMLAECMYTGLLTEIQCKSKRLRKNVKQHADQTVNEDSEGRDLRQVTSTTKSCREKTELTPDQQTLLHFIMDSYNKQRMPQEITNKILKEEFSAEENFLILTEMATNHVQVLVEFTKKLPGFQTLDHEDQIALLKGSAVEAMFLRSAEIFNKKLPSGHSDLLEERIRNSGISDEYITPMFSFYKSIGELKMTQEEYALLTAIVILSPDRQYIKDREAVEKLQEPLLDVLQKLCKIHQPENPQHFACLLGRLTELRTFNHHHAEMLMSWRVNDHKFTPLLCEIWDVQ
Sequence of Peroxisome proliferator-activated receptor delta (Homo sapiens) (Q03181 whole entry, looked up): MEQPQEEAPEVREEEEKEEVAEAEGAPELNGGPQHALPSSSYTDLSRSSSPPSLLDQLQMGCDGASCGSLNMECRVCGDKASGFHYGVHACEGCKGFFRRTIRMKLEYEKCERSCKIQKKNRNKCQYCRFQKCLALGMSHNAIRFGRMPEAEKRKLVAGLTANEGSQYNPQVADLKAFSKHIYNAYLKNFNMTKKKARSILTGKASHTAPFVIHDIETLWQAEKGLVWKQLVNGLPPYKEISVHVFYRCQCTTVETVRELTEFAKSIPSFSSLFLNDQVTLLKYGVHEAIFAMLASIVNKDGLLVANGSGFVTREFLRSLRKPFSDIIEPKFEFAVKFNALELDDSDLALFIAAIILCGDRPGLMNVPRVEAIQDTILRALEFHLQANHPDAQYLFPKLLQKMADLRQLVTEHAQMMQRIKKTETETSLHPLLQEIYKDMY

Regarding `CC(C)N1C(=O)N(c2ccccc2)CSC1=NC(C)(C)C`, the Potency entry in test [1], in test [2] and in [3] was “inactive” in each case. In [4], the Potency was 49 µM (active).
As for `CCOC(=O)OC1=C(c2cc(C)ccc2C)C(=O)NC12CCC(OC)CC2` (stereo unspecified), the Potency result in test [1], in test [5], in [6], in test [2], in test [3] and in test [4] was “inactive” in each case. The compound was called inactive in test [7].
In the case of `BrC(Br)Br`, the Potency entry in test [1], in test [5], in test [8], in [6], in [9] and in test [3] was “inactive” in each case. In test [4], the Potency entry is “inactive”. The call in [7] was inactive.
For the compound `CC(C)(C)c1cc([N+](=O)[O-])cc(C(C)(C)C)c1O`, the Potency entry in [1], in [5], in test [8], in test [9] and in [3] was “inactive” each time. Moreover, the call in test [7] was inactive. Besides, the Potency in test [4] is 12.3 µM (active).
With `ClCc1ccc(Cl)cc1Cl`, the Potency entry in test [1], in [5], in [8], in test [2], in test [3] and in test [10] was “inactive” each time. The Potency result in [4] was “inactive”.
With `C[C@]12CC[C@@H]3c4ccc(OC(=O)N(CCCl)CCCl)cc4CC[C@H]3[C@@H]1CC[C@@H]2O`, the Potency entry in [1] and in test [4] was “inactive” throughout. Further, the Potency in [6] is 21.1 µM (active). In addition, the compound was called inactive in test [7].
As for `N#CCCC(Br)(C#N)CBr` (stereo unspecified), the Potency result in [1] and in test [2] was “inactive” each time. In addition, the compound was classed as inactive in [7]. The Potency in [4] was 43.6 µM (active).
In the case of `O=[N+]([O-])c1ccc(Oc2ccc(C(F)(F)F)cc2[N+](=O)[O-])cc1`, the Potency entry in [1], in test [5], in test [6], in test [3] and in test [4] was “inactive” each time. For the same compound, the outcome in test [7] was inactive.
`BrCBr`: the Potency result in test [1], in [5], in [8], in test [9], in test [2] and in test [3] was “inactive” in each case. The Potency result in test [10] and in test [4] was “inactive” each time.
For `CC(=O)OC1(c2ccccc2)CCN(CCc2ccccc2)CC1`, the Potency entry in test [5], in [8], in [2] and in test [4] was “inactive” in each case.
As to `O=C(CCCN1CCC2(CC1)C(=O)NCN2c1ccccc1)c1ccc(F)cc1`, the Potency entry in test [5], in test [8], in test [6], in [2], in test [3] and in test [10] was “inactive” in each case. Moreover, in test [7], the outcome was inactive.
For the compound `C[C@H]1CC[C@@H]2[C@@H](C)[C@H]3[C@H](C[C@H]4[C@@H]5CC=C6CC(O[C@@H]7O[C@H](CO)[C@H](O)[C@H](O[C@@H]8O[C@H](CO)[C@@H](O)[C@H](O)[C@H]8O)[C@H]7O[C@H]7O[C@@H](C)[C@H](O)[C@@H](O)[C@H]7O)CC[C@]6(C)[C@H]5CC[C@]34C)N2C1` (stereo partly specified), the Potency in [5] is 25.3 µM (active). Besides, the Potency result in test [8], in test [3], in test [10] and in test [4] was “inactive” in each case.
As to `Clc1ccc(CO/N=C(\Cn2ccnc2)c2ccc(Cl)cc2Cl)c(Cl)c1`, the Potency result in test [5], in [8], in test [2], in test [3] and in test [4] was “inactive” each time.
For `N#C/C=C/C#N`, the Potency result in [5], in [8], in [2], in test [10] and in test [4] was “inactive” in each case.
For the compound `O=C(NC(=O)c1c(F)cccc1F)Nc1cc(Cl)c(OC(F)(F)C(F)F)c(Cl)c1`, the Potency result in test [5], in [8] and in [4] was “inactive” throughout.
In the case of `FC(Cl)(Cl)Cl`, the Potency entry in [5], in test [6], in test [9], in test [2], in test [3] and in test [4] was “inactive” in each case. In test [7], the call was inactive.
On to `N#CNC#N`, for which the Potency result in test [5], in test [6], in test [9], in test [2], in test [3] and in [10] was “inactive” each time. The Potency entry in test [4] was “inactive”. Besides, the compound was classed as inactive in test [7].
`CCCN(CCC)c1c([N+](=O)[O-])cc(S(N)(=O)=O)cc1[N+](=O)[O-]`: the Potency in [5] was 37 µM (active); in [8] it was 58.6 µM (active); in test [6] it was 58.6 µM (active); in test [2], 52.2 µM (active); in test [4] it was 52.2 µM (active).
On to `Clc1ccc(-c2ccc(Cl)c(Cl)c2Cl)c(Cl)c1Cl`, for which the Potency result in [5], in test [8], in test [3], in test [10] and in test [4] was “inactive” in each case. Besides, the Potency in test [9] was 46.6 µM (active). Moreover, the compound was classed as inactive in [7].
With `NNC(=O)c1ccccc1`, the Potency entry in test [5], in [8], in [9] and in test [2] was “inactive” throughout.
In the case of `CCC(C)(C)C(=O)OC1=C(c2ccc(Cl)cc2Cl)C(=O)OC12CCCCC2`, the Potency result in [5], in test [8], in [9], in [2], in test [3] and in [4] was “inactive” each time. Besides, the result in test [7] was inactive.
In the case of `CC(=O)O[C@H]1CC[C@@]2(C)C(=CC[C@@H]3[C@@H]2CC[C@]2(C)C(=O)CC[C@@H]32)C1`, the Potency entry in [5], in test [6], in test [9], in test [2] and in test [4] was “inactive” each time.
`COc1ccc(OC)c(CC(C)N)c1` (stereo unspecified): the Potency entry in [5], in test [8], in test [2], in test [3], in [10] and in test [4] was “inactive” each time.
Consider `CCCCCCCCCBr`, for which the Potency result in test [5], in test [8], in [9], in [2], in test [3] and in [10] was “inactive” throughout. The Potency entry in test [4] was “inactive”.
In the case of `Cn1cc(C2=C(c3cn(C4CCN(Cc5ccccn5)CC4)c4ccccc34)C(=O)NC2=O)c2ccccc21`, the Potency result in test [5], in test [8], in test [2], in [10] and in test [4] was “inactive” throughout. In test [7], the compound was called inactive.
Take `OC(c1ccc(Cl)cc1)(c1ccc(Cl)cc1)C(Cl)(Cl)Cl`: the Potency entry in [5], in test [8], in test [2], in test [3] and in test [10] was “inactive” in each case. Moreover, in [7], the compound was classed as inactive.
`Oc1ccc(C2(c3ccc(O)cc3)c3ccccc3-c3ccccc32)cc1`: the Potency is 13.8 µM (active) in [5], 11 µM (active) in test [8] and 54.9 µM (active) in test [9]. The Potency result in test [3] was “inactive”.
